# Pf apPOL block – Pf-apPOL DNA polymerase inhibition. Recombinant Pf-apPOL, molecular beacon fluorescence, 1.5 h. inhibition, % at 10 µM. actives 0.25% (n = 210,000). AID 1794808
# mHTT-CaM PPI inh – disrupts binding of mutant huntingtin to calmodulin. P42858. AlphaScreen His-mHTT/GST-CaM binding, luminescence. inhibition, % at 15 µM. actives 3.6% (n = 190,000). AID 1671202;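 further: 0% = both proteins with DMSO and 100% = one protein alone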
# Target sequence (P42858 whole entry, looked up, stated change not applied): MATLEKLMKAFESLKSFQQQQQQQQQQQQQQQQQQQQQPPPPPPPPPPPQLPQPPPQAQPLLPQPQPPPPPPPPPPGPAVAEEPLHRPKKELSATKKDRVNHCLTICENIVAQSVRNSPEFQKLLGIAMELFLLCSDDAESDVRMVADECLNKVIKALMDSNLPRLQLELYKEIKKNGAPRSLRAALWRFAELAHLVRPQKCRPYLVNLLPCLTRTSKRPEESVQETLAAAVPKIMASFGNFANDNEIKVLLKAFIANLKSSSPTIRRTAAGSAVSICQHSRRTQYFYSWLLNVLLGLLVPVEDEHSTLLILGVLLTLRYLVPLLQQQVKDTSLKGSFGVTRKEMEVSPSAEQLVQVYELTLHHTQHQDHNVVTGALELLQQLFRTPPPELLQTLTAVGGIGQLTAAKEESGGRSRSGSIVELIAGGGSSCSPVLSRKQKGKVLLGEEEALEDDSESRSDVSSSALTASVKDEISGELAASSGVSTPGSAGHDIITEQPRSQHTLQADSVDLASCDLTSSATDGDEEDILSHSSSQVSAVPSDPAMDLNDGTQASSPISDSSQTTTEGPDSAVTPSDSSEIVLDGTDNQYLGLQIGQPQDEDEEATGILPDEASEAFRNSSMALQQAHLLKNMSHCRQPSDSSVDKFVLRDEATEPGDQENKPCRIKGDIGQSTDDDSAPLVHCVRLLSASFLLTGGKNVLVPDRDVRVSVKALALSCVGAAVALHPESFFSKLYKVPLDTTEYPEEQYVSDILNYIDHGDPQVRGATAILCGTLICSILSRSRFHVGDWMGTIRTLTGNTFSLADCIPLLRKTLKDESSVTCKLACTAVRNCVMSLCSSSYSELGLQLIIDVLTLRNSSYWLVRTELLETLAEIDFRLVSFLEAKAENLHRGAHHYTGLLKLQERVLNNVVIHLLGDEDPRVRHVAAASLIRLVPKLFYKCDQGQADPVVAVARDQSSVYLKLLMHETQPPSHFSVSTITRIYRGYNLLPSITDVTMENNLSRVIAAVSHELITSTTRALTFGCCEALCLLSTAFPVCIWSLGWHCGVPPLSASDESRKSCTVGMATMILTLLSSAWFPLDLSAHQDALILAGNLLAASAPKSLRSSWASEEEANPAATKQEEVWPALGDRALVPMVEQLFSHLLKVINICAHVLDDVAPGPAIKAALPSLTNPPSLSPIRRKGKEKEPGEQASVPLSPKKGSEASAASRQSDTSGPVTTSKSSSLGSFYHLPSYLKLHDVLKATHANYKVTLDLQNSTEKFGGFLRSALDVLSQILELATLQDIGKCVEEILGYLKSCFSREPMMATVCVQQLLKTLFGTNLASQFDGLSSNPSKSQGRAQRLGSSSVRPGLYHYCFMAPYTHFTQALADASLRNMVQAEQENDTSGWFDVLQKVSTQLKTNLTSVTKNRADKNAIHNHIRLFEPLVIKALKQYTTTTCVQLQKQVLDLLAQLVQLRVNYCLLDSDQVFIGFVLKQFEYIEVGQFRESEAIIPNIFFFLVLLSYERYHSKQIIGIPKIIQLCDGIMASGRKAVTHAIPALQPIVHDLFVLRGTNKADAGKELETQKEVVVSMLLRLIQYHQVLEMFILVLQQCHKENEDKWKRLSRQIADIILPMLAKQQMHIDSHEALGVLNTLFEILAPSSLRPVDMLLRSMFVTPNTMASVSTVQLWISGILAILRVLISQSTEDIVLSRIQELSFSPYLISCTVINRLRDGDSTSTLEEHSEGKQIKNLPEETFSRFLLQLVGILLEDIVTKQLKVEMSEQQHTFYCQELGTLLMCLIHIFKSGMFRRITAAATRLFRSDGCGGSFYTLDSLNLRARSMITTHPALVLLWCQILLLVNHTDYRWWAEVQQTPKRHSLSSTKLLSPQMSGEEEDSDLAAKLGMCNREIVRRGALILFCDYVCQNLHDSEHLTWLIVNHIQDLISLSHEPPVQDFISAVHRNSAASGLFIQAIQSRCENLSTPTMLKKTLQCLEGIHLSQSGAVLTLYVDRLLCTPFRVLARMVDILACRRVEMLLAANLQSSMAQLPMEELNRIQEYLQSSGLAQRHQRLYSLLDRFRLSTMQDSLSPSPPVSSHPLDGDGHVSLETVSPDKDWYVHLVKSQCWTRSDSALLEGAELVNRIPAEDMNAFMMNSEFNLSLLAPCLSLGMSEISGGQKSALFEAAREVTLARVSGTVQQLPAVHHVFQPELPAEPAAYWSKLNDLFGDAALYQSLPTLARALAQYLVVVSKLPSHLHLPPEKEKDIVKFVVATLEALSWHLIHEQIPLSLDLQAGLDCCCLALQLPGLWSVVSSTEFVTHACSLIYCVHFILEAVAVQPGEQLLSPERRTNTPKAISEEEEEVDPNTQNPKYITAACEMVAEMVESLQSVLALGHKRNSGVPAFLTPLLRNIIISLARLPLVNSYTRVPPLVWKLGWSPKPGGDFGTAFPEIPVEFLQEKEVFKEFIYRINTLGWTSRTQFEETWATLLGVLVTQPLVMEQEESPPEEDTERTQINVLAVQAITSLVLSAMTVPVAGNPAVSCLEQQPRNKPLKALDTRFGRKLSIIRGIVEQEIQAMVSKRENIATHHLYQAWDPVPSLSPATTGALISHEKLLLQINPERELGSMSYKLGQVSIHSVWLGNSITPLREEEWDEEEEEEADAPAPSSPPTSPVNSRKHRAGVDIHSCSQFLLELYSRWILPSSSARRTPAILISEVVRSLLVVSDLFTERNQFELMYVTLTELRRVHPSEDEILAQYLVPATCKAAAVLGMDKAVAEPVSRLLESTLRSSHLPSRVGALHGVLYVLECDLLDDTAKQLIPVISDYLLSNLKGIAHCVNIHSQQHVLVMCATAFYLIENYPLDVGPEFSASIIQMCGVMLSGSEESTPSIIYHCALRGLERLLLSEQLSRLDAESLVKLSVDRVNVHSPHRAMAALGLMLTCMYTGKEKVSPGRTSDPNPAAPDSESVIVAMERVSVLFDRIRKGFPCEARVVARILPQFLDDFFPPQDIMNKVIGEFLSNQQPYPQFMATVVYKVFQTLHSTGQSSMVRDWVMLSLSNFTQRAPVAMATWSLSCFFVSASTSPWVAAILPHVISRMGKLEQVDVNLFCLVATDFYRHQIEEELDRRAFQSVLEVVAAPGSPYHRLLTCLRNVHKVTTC
# Active calls of the source: *; i = inactive; · = no result given; ! = repeats disagree. Hits are enriched below; roughly 3.5% of the tested compounds scored in any of these assays. No stated cut-off is given here; in the data, active means inhibition above about 50%; inactive means the rest.
SMILES,Pf apPOL block,mHTT-CaM PPI inh
Nc1cc2nc3ccccc3nc2cc1O,0,100*
CN1CCN(Cc2ccc(Cl)nc2)/C1=C(/C(Cl)=C(Cl)Cl)[N+](=O)[O-],-5,7
CN1C(=O)C(=Cc2cccn2-c2ccc(S(N)(=O)=O)cc2)C(=O)N(C)C1=O,-3,7
Cc1cccc(-n2c(C)nc3ccccc3c2=O)n1,-12,-2
Cc1cc(C(=O)Nc2ccc3c(c2)OCCO3)nn1C(C)(C)C,-9,·
CC(C)C(=O)NC(Oc1ccccc1)C(Cl)(Cl)Cl (stereo unspecified),-4,-16
Cc1cccc(N2CCN(Cc3c(F)cccc3F)CC2)c1C,2,-8
CC(C)C1C(C#N)=C(N)Oc2c1c(=O)oc1ccccc21 (stereo unspecified),-2,0
CN(C)c1ccc(/C=C/[N+](=O)[O-])cc1Br,3,21
O=[N+]([O-])c1cc(C(F)(F)F)cc2c1Oc1ccccc1O2,·,6
OC1CCN(C2CC3CCC2C3)CC1 (stereo unspecified),0,-3
O=c1[nH]c(=S)[nH]c(O)c1C=C1C=CC=N1,89*,·
CC1N=C(c2ccccc2)c2ccccc2N(CC(=O)NCc2ccco2)C1=O (stereo unspecified),-15,1
CN1CCN(Cc2ccc(Br)s2)CC1,-3,-10
OCCN1CCN(Cc2ccc(Cl)cc2)CC1,-2,9
Cc1c(C#N)c(N)n(CCCn2ccnc2)c1C,·,99*
c1ccc(C2(c3ccccc3)CC2C2=NCCN2)cc1 (stereo unspecified),-1,·
Cc1ccc(C2=NCC(=O)Nc3ccc(Br)cc32)cc1,-69,97*
O=C(CN1C(=O)CN=C(c2ccccc2)c2cc(Cl)ccc21)NCc1cccc(Cl)c1,-12,91*
COc1cccc(CN2CCN(c3cccc(Cl)c3)CC2)c1OC,-2,-2
O=C1c2ccccc2C(=O)N1CN(Cc1csc2ccccc12)CN1C(=O)c2ccccc2C1=O,-4,·
Clc1cccc(-n2nnnc2C2(N3CCCCC3)CCCCC2)c1,2,-32
C[C@@H]1O[C@@H](O[C@H]2C[C@@H](O)[C@]3(CO)[C@@H]4C(CC[C@]3(O)C2)[C@@]2(O)CC[C@H](C3COC(=O)C3)[C@@]2(C)C[C@H]4O)[C@H](O)[C@H](O)[C@H]1O (stereo partly specified),-12,·
COc1cc(CN2CCN(C(=O)COc3ccccc3)CC2)cc(OC)c1OC,-1,2
Fc1nc(N2CCNCC2)c(F)c(Sc2ccc(Cl)cc2)c1F,·,96*
SMILES,Pf apPOL block,mHTT-CaM PPI inh
COc1ccc(-n2cnc3cc(C(=O)N4CCC5(CC4)OCCO5)ccc32)cc1,-2,6
CN(C)C(CN)c1cn(C)c2ccccc12 (stereo unspecified),0,69*
COc1ccc(C=C2C(=O)NC(=S)NC2=O)cc1Br,64*,·
O=c1c2ccccc2nc(/C=C/c2ccc(Br)cc2)n1-c1ccc([N+](=O)[O-])cc1,-6,5
CN(C)C(=O)Oc1cc(O)c2c(=O)cc(-c3ccccc3)oc2c1,-1,16
COc1ccc(Cl)cc1NC(=O)c1cccn(Cc2cc(C)ccc2C)c1=O,7,-6
O=C1NC(=O)C(=Cc2ccncc2)C(=O)N1,-8,·
CCOc1ccccc1N1CCN(Cc2ccc(F)c(Br)c2)CC1,-1,68*
O=Cc1nc2ccccc2n1Cc1ccc(Cl)cc1Cl,-6,95*
Cc1cccc(-n2c(/C=C/c3cccnc3)nc3ccccc3c2=O)c1,-9,100*
CCC(=O)Nc1ccc(Cl)cc1C(=O)c1ccccc1,-3,0
CC1CCC2C(C)C(=O)OC3OC4(C)CCC1C32OO4 (stereo unspecified),-1,·
COCCN1CCC(N2CCCN(C(=O)Cc3cccc(Cl)c3)CC2)C1=O (stereo unspecified),0,15
CC12CN3CC(C)(CN(C1)C3c1cccnc1)C2O (stereo unspecified),8,11
Cc1cc([N+](=O)[O-])nn1CC(=O)Nc1ccc(Cl)cc1C(=O)c1ccccc1,1,3
O=C1C=C(Cl)C(=O)C=C1Cl,-1,·
COc1ccc2c(c1)C1(CCN(S(=O)(=O)c3cccs3)C1)C(=O)N2 (stereo unspecified),-9,-2
CCN(CC)C(=O)Cn1cc(/C=C2\C(=O)NC(=O)N(c3ccccc3F)C2=O)c2ccccc21,-3,62*
CCOc1cc(C(c2c(O)c3ccccc3oc2=O)c2c(O)c3ccccc3oc2=O)ccc1O,-10,84*
O=C1NC(=S)NC(=O)C1=Cc1ccco1,91*,·
COc1ccc(-c2cc3ccc(OC(=O)N(C)C)cc3oc2=O)cc1OC,-7,-7
Cc1nc2ccccc2c(=O)n1-c1ccc2c(c1)OC(F)(F)O2,0,4
